High-throughput results (PubChem BioAssay)
Shiga toxin inh: inhibitors of Shiga toxin in Vero cells | Vero cells, Shiga toxin protein synthesis inhibition reporter | inhibition, % at 38.7 µM | 290,000 compounds, 9.2% hits; in the data active means inhibition mostly above about 28%, no sharp cut-off; inactive means mostly below about 43%; further: 0% is about no effect
LmPK inh: LmPK (Leishmania mexicana) enzyme inhibition; Q27686; purified LmPK, Kinase-Glo ATP luminescence, 1 h; Potency, µM (doses to about 57.5 µM), for the others: top-dose activity change, negative = inhibition, most hits filed as inhibitors; 290,000 compounds, 0.37% hits; further: potency means the concentration at half of the fitted maximal effect; on the % scale 0 is the no-effect control and ±100 the full control effect
Target sequence (Q27686 whole entry, looked up): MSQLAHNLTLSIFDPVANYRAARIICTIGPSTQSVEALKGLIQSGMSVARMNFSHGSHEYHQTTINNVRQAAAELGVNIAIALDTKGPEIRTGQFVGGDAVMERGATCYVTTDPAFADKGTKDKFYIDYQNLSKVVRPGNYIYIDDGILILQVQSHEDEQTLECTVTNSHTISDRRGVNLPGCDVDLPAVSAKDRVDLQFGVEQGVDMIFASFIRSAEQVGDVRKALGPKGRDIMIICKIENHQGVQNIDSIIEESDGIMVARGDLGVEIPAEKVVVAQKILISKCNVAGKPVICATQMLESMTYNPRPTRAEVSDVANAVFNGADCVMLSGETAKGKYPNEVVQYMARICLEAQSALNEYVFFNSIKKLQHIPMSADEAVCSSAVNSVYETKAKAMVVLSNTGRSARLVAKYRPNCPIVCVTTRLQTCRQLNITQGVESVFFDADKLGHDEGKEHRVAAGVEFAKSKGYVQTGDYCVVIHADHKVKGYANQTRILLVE
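Kinase-Glo luminescence read after 1 h RT reaction of 0.1 nM LmPK with 0.5 mM PEP and 0.1 mM ADP. Activity scaled between uninhibited and enzyme-free controls.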
Tb PYK inh: blocks Trypanosoma brucei pyruvate kinase; Potency, µM (titrated, usually from 76.8 µM), for the others: at the highest dose activity, negative = inhibition, actives largely listed as inhibitors; Q57TT1; TbPYK enzyme, Kinase-Glo Plus ATP luminescence, 45 min; 410,000 compounds, 0.12% hits; further: potency means the concentration at half of the fitted maximal effect; on the % scale 0 is the no-effect control and ±100 the full control effect; nearly all actives have a fitted effect of over 50% in size
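Enzyme and substrate buffer are dispensed first and compound is pin-transferred. ADP at 130 uM final then starts the reaction, which runs 45 min at room temperature. Detection reagent is added for 10 min before luminescence is imaged.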
Cycloheximide cs: counter-screen hit for Shiga toxin inhibitors, cycloheximide; cell reporter, cycloheximide protein synthesis inhibition counterscreen; 300,000 compounds, 12% hits; AID 2314; max response, %; in the data active means max response mostly above about 13%, no sharp cut-off; inactive means mostly below about 14%; further: read at 38.3 µM for the half of the compounds with a filed dose; 0% is about no effect
Sm TGR block: inhibitors of Schistosoma mansoni thioredoxin glutathione reductase; Q962Y6; purified TGR, DTNB reduction, TNB absorbance 405 nm; Potency, µM (doses to about 114 µM), without a hit: top-dose activity change, negative = inhibition, actives largely listed as inhibitors; 360,000 compounds, 3% hits; AID 485364; further: potency means the concentration at half of the fitted maximal effect; on the % scale 0 is the no-effect control and ±100 the full control effect; nearly all actives have a fitted effect of over 60% in size
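TGR 20 nM + NADPH 100 uM (dispensed conc.), cpd preinc 15 min RT; start with NADPH (500 uM addition) then DTNB (15 mM addition). Kinetic TNB absorbance, 405 nm filter. Four-parameter Hill fit across titration.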
Giardia FBPA inh: blocks Giardia fructose-bisphosphate aldolase activity | purified Giardia FBPA | Potency, µM (series often up to 59.6 µM), for the others: at the highest dose activity, negative = inhibition, usual class: inhibitors | A8B2U2 | 290,000 compounds, 0.71% hits | AID 2451; further: potency means the concentration at half of the fitted maximal effect; on the % scale 0 is the no-effect control and ±100 the full control effect; nearly all actives have a fitted effect of over 55% in size
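Giardia FBPA (40 nM reagent) was preincubated 10 min at RT with compound (up to 57.5 uM final), then substrate plus GAPDH/TPI/NAD/arsenate coupling system with diaphorase/resazurin was added; resorufin fluorescence (525/598 nm) was read after 20 min.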
* marks the source's active call; other numbers are inactive results; ? = inconclusive; / = no result shown; + = active, no number; [ ] = dose if it differs, or a comment. This excerpt belongs to a sample that is enriched for hits. Unless noted, the call rests on the fitted dose curve; in most records, active means well fitted curve in the direction sought with a large enough effect; inconclusive means small, poorly fitted or top-dose-only effect, or another doubt; inactive means no such curve, though single readings can be large; an effect the other way counts as inactive or inconclusive.

SMILES	Shiga toxin inh	LmPK inh	Tb PYK inh	Cycloheximide cs	Sm TGR block	Giardia FBPA inh
COc1cccc(CN2CCNC(=O)C2CC(=O)N(C)CCC2CCOCC2)c1OC (stereo not drawn)	12	-4%	8%	-3	25µM*	/
CC1CCCCC1NC(=O)c1ccc(S(=O)(=O)NCc2ccco2)cc1 (stereo not drawn)	62*	3%	13%	40*	-11%	-5%
Cc1cccc(CN2CCN(CC(=O)Nc3c(C)cccc3C)S2(=O)=O)c1	/	/	-1%[15.4 µM]	/	-2%	/
O=C(c1ccc(Cl)cc1)n1nc(-c2ccco2)nc1NCc1cccs1	/	/	1%	/	-32%	/
Cc1cccc(-c2noc(CCCC(=O)N3CCOCC3)n2)c1	11	3%	4%	11*	1%	6%
COc1cccc(OCc2cc(C(=O)N(C)Cc3nc4ccccc4[nH]3)no2)c1	125*	4%	0%	38*	-2%	/
Cc1ccc(OCCSc2nc3ccc(NC(=O)c4ccc5c(c4)OCO5)cc3s2)cc1	/	/	-4%	/	6%	/
Cc1ccc(C(=O)N2NC(c3ccc(F)cc3)C3C(=O)N(c4ccc(C)cc4)C(=O)C32)cc1 (stereo not drawn)	-6	2%	-3%	-3	-7%	1%
O=C(CSc1nccn1Cc1ccco1)Nc1ccccc1C(F)(F)F	21	-8%	8%	28*	-8%	-6%
COc1ccc2c(c1)c(C(=O)N/N=C/c1ccc(Br)cc1)c(C)n2C	1	5%	1%	0	-1%	-5%
CCc1ccc(C(=O)N2CCCC2)s1	17	-3%	3%	13	-15%	6%
O=C(Nc1ccc(N2CCOCC2)c(Cl)c1)c1cc2ccccc2o1	71*	-1%	-3%	39*	-25%	?
CCOc1ccc(-c2nc(=S)[nH][nH]2)cc1	29	-10%	-29%	41*	2%	8%
Cc1cccc(C(=O)O/N=C(\N)c2ccccn2)c1	-6	?	?	-6	-1%	-7%
COc1cccc(C(=O)/C=C/c2ccc(OCC#N)c(OC)c2)c1	16*	0%	-8%	39*	-8%	-6%
Cc1ccc(C(=O)OCn2ncc(Cl)c(Cl)c2=O)cc1	-30	6%	14%	-11	4µM*	6%
CCOC(=O)N1CCN(C(=O)CSCc2ccccc2Cl)CC1	44*	-1%	0%	26	1%	4%
Cc1ccc2c(c1)c1ncnc(N3CCOCC3)c1n2C	94*	7%	5%	28*	6%	4%
COc1ccc2cc(-c3nnc(Nc4ccccc4)s3)c(=O)oc2c1	/	/	-5%	/	6%	/
COc1ccccc1-c1nnc(C2CCN(S(=O)(=O)c3ccc(CC(C)C)cc3)CC2)o1	/	/	-3%	/	4%	/
Clc1ccc(OCCn2cnc(Cl)c2Cl)cc1	24	1%	-10%	-2	-2%	2%
Cc1ccc(C)c(NC(=O)c2cc(-c3ccccc3O)n[nH]2)c1	59*	3%	1%	29*	9%	10%
Cc1ccc(-c2cc(C(=O)N3CCCc4ccccc43)no2)cc1	98*	-2%	-8%	31*	/	3%
O=C(c1ccncc1)N1CCC2(CCCN(c3ccncc3)C2)CC1	/	/	-5%	/	/	2%
O=c1cnc2cncnc2n1Cc1ccccc1	/	/	/	/	/	-8%
SMILES	Shiga toxin inh	LmPK inh	Tb PYK inh	Cycloheximide cs	Sm TGR block	Giardia FBPA inh
O=c1[nH]c(/C=C/c2ccccn2)nc2ccccc12	70*	-6%	-2%	56*	0%	-8%
O=C(CCn1c(=O)c2sccc2n(Cc2cccc(F)c2)c1=O)NCc1ccc2c(c1)OCO2	/	/	4%	/	1%	/
CCOC(=O)c1sc2nc3c(cc2c1N)COC(C(C)C)C3 (stereo not drawn)	157*	3%	-1%	57*	14%	4%
CCOC(=O)N1CCN(C(=O)COc2ccc3c(c2)C(=O)CC(C)(C)O3)CC1	-6	0%	2%	-3	1%	2%
Clc1ccc(Nc2nc(C3CC3)cs2)cc1	102*	5%	-5%	56*	-10%	-9%
COc1ccc(-c2nc3cc(C)ccn3c2NC(=O)c2cccc(F)c2)cc1	/	/	1%	/	0%	/
Clc1ccc(CCNc2nc3ccccc3s2)cc1	25	1%	2%	10	-30%	0%
CN(C)c1ccccc1	/	/	2%	/	/	/
O=C(NCCC(=O)N1CCCCCCC1)c1ccc(Br)cc1	/	/	2%	/	1%	/
O=C(Nc1ccccc1)Oc1ccccc1N1CCOCC1	19	4%	-1%	13	17%	1%
CCn1cc(S(=O)(=O)c2ccc(OC)cc2)c(=O)c2cc(F)c(N3CCC(C)CC3)cc21	/	/	-9%	/	4%	/
Cc1ccc(C(=O)NCCc2ccccc2)cc1N1CCCC1=O	26	-8%	0%	13	-8%	/
O=C(CN1C(=O)CCC1=O)Nc1nc(-c2nc3ccccc3s2)cs1	+	-1%	-9%	25*	-4%	5%
CN(Cc1ccccc1)c1ncnc2c1nnn2C	/	/	2%	/	4%	/
S=C1CC2CCCC(C2)N1 (stereo not drawn)	/	/	-8%	/	/	/
Cc1cccc(N=Nc2ccc(N(C)C)cc2)c1	126*	1%	1%	43*	-11%	0%
COc1cccc(/C=C2\Oc3cc(OCC(=O)N4Cc5ccccc5C[C@H]4C(=O)O)ccc3C2=O)c1	3	0%	2%	-2	?	11%
Cc1ccc(S(=O)(=O)Nc2nc(C)c(C(=O)NN)s2)cc1	54*	8%	-5%	20*	71µM*	11%
Cc1cc(/C([O-])=C(/C(=S)Nc2ccccc2)[n+]2ccccc2)c(C)n1-c1ccccc1	44	-6%	-9%	29*	-22%	-30%
OC1(C(F)(F)F)CC(c2ccc3ccccc3c2)=NO1 (stereo not drawn)	48*	2%	0%	38*	-30%	4%
COc1ccc(-c2nnc3c4ccccc4c(-c4ccccc4)nn23)cc1	/	/	4%	/	1%	/
CCOc1ccc(C2C(C(=O)c3ccco3)=C(O)C(=O)N2CCCn2ccnc2)cc1 (stereo not drawn)	+	-3%	-6%	33*	-20%	-21%
c1ccc(SCc2cn3cccnc3n2)nc1	13	9%	3%	14	2%	-15%
Fc1cccc(Nc2nc3ccccc3n3nnnc23)c1	57	6%	2%	22	3%	2%
Cc1ccc2cc(CN(Cc3nnnn3Cc3ccco3)CC3CCCO3)c(=O)[nH]c2c1C (stereo not drawn)	0	11%	-13%	-3	18µM*	-23%
COc1ccc(CNC(=O)c2noc3c2CCCC3)cc1	114*	-3%	2%	28*	-21%	6%
COCCCNC(=S)N/N=C/c1ccc(N(C)C)cc1	20	1%	0%	18	-15%	0%
